Records with an inconclusive call do not appear. Activity calls are given as the source filed them. Unless noted, the call rests on the fitted dose curve.
Key:
[1] = Nuclear factor erythroid 2-related factor 2/antioxidant responsive element (Nrf2/ARE) small molecule agonists: qHTS cell viability counter screen in human keratinocytes (AID 1919968; active means well fitted curve in the direction sought with a large enough effect in the repeat runs; an effect the other way counts as inactive or inconclusive; further: nearly all actives have a fitted effect of over 55% in size)
Method in brief: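 Fluorescence read-out from CellTiter-Fluor after 1 h at 37 C. Wells held HaCaT-derived ARE-luciferase reporter cells (1,500/well) treated 23 h with DMSO-dissolved compounds. Run in the same wells as the luciferase agonist read.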

[2] = Nuclear factor erythroid 2-related factor 2/antioxidant responsive element (Nrf2/ARE) small molecule agonists: luciferase reporter gene qHTS assay in human keratinocytes (AID 1919969); further: nearly all actives have a fitted effect of over 35% in size
[3] = biological target: KiSS-1 receptor (Homo sapiens) (UniProt Q969F8); assay: Human kisspeptin (KISS1R) small molecule agonists, calcium flux assay in KISS1R-HEK293 cells (AID 1920064; active means well fitted curve in the direction sought with a large enough effect in the repeat runs; an effect the other way counts as inactive or inconclusive)
Method in brief: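 Calcium flux read-out: kinetic fluorescence at Ex/Em=480/540, 1 s intervals over 3 min, after pin-tool compound addition to dye-loaded KISS1R-HEK293 cells. Fifteen concentrations, triplicates.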

[4] = G protein-coupled receptor (GPCR) small molecule agonists, calcium flux assay: HEK293 wild type cell line counter screen (AID 1920065)
Method in brief: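 Agonist mode; 18 h seeding at 37 C, 1 h dye load at 37 C; compounds pinned from DMSO, ATP as positive control; kinetic fluorescence 480/540 nm, 3 min, 1 s reads; 15 concentrations, triplicate.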

[5] = p53 small molecule agonists, cell-based qHTS assay with human liver microsomes (AID 1963577);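 further: p53 response element beta-lactamase reporter cells with liver microsomes plus NADPH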
Method in brief: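 Steps: plate p53RE-bla cells, incubate 5 h at 37 C; add compound in DMSO; add microsomes (0.5 mg/mL final) and NADPH (0.5 mg/mL final); incubate 16 h at 37 C; add LiveBLAzer, 2 h RT; read fluorescence.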

[6] = p53 small molecule agonists, cell-based qHTS assay with rat liver microsomes (AID 1963578)
Method in brief: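 Metabolic activation is supplied by rat liver microsomes with NADPH (each 0.5 mg/mL final). p53RE-bla cells incubate with compound 16 h at 37 C; reporter activity is measured by LiveBLAzer fluorescence.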

[7] = p53 small molecule agonists, cell-based qHTS assay with human liver microsomes: qHTS cell viability counter screen (AID 1963579); further: nearly all actives have a fitted effect of over 45% in size
Method in brief: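 After the 460/530 nm beta-lactamase read, CellTiter-Glo was added to the same wells and luminescence measured after 30 min at room temperature, giving viability of p53RE-bla cells treated 16 h with compounds plus microsomes and NADPH.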

[8] = p53 small molecule agonists, cell-based qHTS assay: qHTS cell viability counter screen (AID 1963581); further: nearly all actives have a fitted effect of over 45% in size
Method in brief: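 Cytotoxicity read-out: ATP-based luminescence (CellTiter-Glo, 30 min RT) measured in the same wells as the p53 reporter assay, HCT-116 p53RE-bla cells, 16 h compound exposure at 37 C.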

[9] = biological target: 5-hydroxytryptamine receptor 2A (Homo sapiens) (UniProt P28223); assay: 5-hydroxytryptamine receptor 2A (HTR2A) small molecule antagonists, cell-based qHTS assay (AID 1963586); further: nearly all actives have a fitted effect of over 45% in size
Method in brief: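 CHO cells stably expressing human HTR2A were plated for 18 h at 37 C, then loaded with calcium dye for 1 h. Compounds were preincubated 5 min at room temperature before DOI (4 nM solution) was added. Kinetic fluorescence was read for 3 min.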

[10] = biological target: 5-hydroxytryptamine receptor 2A (Homo sapiens) (UniProt P28223); assay: 5-hydroxytryptamine receptor 2A (HTR2A) small molecule agonists, cell-based qHTS assay (AID 1963587); further: nearly all actives have a fitted effect of over 30% in size
Method in brief: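 Kinetic calcium-flux fluorescence (2 min, 1 sec intervals) after compound addition in agonist mode. HTR2A-CHO cells were cultured 18 h, then dye-loaded 1 h at 37 C.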

[11] = biological target: Muscarinic acetylcholine receptor M1 (Homo sapiens) (UniProt P11229); assay: Cholinergic receptor muscarinic 1 (CHRM1) small molecule antagonists, cell-based qHTS assay (AID 1963588); further: nearly all actives have a fitted effect of over 40% in size
Method in brief: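 Compounds were tested at 15 concentrations in three independent runs. Dye-loaded CHRM1-CHO cells were exposed 5 min at room temperature before stimulation by acetylcholine added at 50nM. Intracellular calcium was read kinetically on FDSS for 3 min.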

[12] = biological target: Muscarinic acetylcholine receptor M1 (Homo sapiens) (UniProt P11229); assay: Cholinergic receptor muscarinic 1 (CHRM1) small molecule agonists, cell-based qHTS assay (AID 1963589); further: nearly all actives have a fitted effect of over 35% in size
Method in brief: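 Calcium flux read-out: kinetic fluorescence at 1 sec intervals after pin-tool compound addition to dye-loaded CHRM1-CHO cells (human M1). Agonist mode; 15 concentrations tested in triplicate independent runs.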

[13] = cAMP Responsive Elements (CRE) small molecule agonists, cell-based qHTS assay (AID 1963590)
Method in brief: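 Beta-lactamase reporter readout: LiveBLAzer B/G FRET substrate, 2 h at room temperature, added after 3 h compound treatment of CRE-bla HEK 293T cells at 37 C/5% CO2.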

[14] = cAMP Responsive Elements (CRE) small molecule antagonists, cell-based qHTS assay (AID 1963591; active means well fitted inhibition curve with a large enough effect in the signal ratio in the repeat runs, not every such curve was filed as active; the % refers to the signal ratio)
Method in brief: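 HEK293T CRE-bla; 18 h preincubation; compound pin-transfer; NKH477 0.25 uM final, 3 h, 37 C; LiveBLAzer FRET substrate 2 h RT.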

[15] = biological target: Beta-2 adrenergic receptor (Homo sapiens) (UniProt P07550); assay: Adrenergic beta2 receptor (ADRB2) small molecule antagonists, cell-based qHTS assay (AID 1963592); further: series mostly up to about 92 µM; nearly all actives have a fitted effect of over 50% in size
Method in brief: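 Assay format: CHO-ADRB2 cells, 18-20hr seeding at 37C/5% CO2, then compound plus 1nM isoproterenol agonist mix for 0.5hr RT. Homogeneous time-resolved fluorescence cAMP detection after 1hr, expressed as 665/615 nm ratio.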

[16] = biological target: D(2) dopamine receptor (Homo sapiens) (UniProt P14416); assay: Dopamine D2 receptor (DRD2) small molecule agonists, cell-based qHTS assay (AID 1963594); further: nearly all actives have a fitted effect of over 35% in size
Method in brief: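 cAMP accumulation in DRD2-HEK293 cells measured by HTRF after 1 h detection; compounds added 10 min before NKH477 (200nM […]) forskolin-analogue stimulation, 30 min at room temperature, with Ro20-1724 present at 0.1 mM final.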

[17] = biological target: D(2) dopamine receptor (Homo sapiens) (UniProt P14416); assay: Dopamine D2 receptor (DRD2) small molecule antagonists, cell-based qHTS assay (AID 1963595; active means well fitted inhibition curve with a large enough effect in the signal ratio in the repeat runs, with a control signal flat; the % refers to the signal ratio)
Method in brief: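 Human DRD2 antagonist qHTS measuring cAMP by HTRF. The cells are exposed to compound for 10 min, then to NKH477 (200 nM) and quinpirole (12 nM) for 30 min at RT, with Ro20-1724 (0.1 mM) present throughout.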

[18] = p53 small molecule agonists, cell-based qHTS assay with rat liver microsomes: qHTS cell viability counter screen (AID 1963580); further: nearly all actives have a fitted effect of over 45% in size
Method in brief: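 Cytotoxicity counter screen: intracellular ATP read by CellTiter-Glo luminescence in the p53 reporter wells. HCT-116 p53RE-bla cells were treated for 16 h at 37 C alongside rat liver microsomes and NADPH, each 0.5 mg/mL final.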

[19] = p53 small molecule agonists, cell-based qHTS assay (AID 1963582; active means well fitted activation curve with a large enough effect in the signal ratio in the repeat runs, not every such curve was filed as active; the % refers to the signal ratio)
Method in brief: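 Fluorescence intensity read-out of a beta-lactamase reporter under a p53 response element. Cells were exposed to DMSO-dissolved compounds for 16 h at 37 C, then developed with FRET substrate for 2 h at RT.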
On the % scale 0 is the no-effect control and ±100 the full control effect.

Chain of 5-hydroxytryptamine receptor 2A (Homo sapiens) (P28223 whole entry, looked up): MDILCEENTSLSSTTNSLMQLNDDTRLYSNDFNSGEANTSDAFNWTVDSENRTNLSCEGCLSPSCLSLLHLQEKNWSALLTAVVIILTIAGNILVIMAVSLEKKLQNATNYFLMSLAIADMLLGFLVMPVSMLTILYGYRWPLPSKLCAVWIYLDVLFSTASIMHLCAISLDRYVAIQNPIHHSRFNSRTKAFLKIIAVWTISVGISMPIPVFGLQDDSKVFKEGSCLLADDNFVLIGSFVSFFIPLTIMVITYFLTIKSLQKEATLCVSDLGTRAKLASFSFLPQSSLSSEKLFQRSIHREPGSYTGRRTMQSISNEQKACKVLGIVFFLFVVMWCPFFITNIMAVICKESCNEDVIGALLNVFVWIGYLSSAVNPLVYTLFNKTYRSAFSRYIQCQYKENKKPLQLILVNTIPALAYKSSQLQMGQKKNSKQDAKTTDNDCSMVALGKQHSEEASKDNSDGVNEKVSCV
Chain of KiSS-1 receptor (Homo sapiens) (Q969F8 whole entry, looked up): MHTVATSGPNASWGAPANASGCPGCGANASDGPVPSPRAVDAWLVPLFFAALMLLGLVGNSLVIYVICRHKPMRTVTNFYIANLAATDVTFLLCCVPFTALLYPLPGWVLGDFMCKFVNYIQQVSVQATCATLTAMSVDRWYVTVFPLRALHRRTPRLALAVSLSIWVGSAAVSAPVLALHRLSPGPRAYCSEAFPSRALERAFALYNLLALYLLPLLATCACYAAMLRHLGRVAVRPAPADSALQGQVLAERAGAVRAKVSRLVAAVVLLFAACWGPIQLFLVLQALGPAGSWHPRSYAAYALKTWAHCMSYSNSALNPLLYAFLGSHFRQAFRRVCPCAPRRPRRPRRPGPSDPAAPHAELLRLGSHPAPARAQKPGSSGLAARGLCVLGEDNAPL
Chain of Beta-2 adrenergic receptor (Homo sapiens) (P07550 whole entry, looked up): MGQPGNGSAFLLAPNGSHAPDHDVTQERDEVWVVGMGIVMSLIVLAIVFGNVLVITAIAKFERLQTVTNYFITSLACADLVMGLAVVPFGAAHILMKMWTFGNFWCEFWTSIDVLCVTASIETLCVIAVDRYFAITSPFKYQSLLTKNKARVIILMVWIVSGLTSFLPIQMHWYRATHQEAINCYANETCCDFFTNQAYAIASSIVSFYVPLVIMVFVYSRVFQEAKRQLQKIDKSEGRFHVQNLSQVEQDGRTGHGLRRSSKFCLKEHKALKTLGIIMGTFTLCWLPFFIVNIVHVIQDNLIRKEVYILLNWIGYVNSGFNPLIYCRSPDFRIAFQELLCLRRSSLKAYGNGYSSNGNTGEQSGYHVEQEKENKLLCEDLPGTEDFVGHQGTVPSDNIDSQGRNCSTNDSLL
Chain of Muscarinic acetylcholine receptor M1 (Homo sapiens) (P11229 whole entry, looked up): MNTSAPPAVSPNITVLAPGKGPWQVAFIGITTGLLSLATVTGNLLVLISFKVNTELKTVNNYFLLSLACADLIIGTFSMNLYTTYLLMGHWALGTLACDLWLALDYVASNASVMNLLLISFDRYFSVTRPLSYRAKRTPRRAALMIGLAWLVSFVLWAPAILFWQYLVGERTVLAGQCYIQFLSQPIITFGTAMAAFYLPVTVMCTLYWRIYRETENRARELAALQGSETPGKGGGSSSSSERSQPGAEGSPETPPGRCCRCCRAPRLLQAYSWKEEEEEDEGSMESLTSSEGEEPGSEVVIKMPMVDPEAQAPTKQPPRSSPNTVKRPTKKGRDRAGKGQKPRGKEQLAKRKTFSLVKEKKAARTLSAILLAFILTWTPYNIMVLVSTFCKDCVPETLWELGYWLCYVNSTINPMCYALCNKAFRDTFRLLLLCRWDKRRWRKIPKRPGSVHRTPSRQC
Chain of D(2) dopamine receptor (Homo sapiens) (P14416 whole entry, looked up): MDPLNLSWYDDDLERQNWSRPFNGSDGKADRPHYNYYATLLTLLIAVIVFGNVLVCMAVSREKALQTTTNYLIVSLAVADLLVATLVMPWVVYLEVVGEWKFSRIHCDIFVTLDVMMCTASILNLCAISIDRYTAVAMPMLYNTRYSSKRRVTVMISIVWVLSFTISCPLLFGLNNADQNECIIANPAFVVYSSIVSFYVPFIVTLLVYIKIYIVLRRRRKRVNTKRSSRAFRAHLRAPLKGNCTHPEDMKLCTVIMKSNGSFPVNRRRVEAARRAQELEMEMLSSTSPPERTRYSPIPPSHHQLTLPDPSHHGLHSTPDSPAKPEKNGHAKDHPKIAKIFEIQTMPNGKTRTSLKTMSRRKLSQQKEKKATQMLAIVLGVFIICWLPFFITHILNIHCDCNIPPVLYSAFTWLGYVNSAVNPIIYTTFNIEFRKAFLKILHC

C=CC(=O)O
inactive: Potency [1] | Potency [2] | outcome [3] | outcome [4] | Potency [5] | Potency [6] | Potency [7] | Potency [8] | Potency [9] | Potency [10] | Potency [11] | Potency [12] | Potency [13] | Potency [14] | Potency [15] | Potency [16] | Potency [17]

CCCCCCCCCCC(=O)O
inactive: Potency [1] | Potency [2] | outcome [3] | outcome [4] | Potency [5] | Potency [6] | Potency [7] | Potency [18] | Potency [8] | Potency [9] | Potency [10] | Potency [11] | Potency [12] | Potency [14] | Potency [15] | Potency [16] | Potency [17]

CCC(=O)Oc1ccc2c(c1)CC[C@@H]1[C@@H]2CC[C@@]2(C)[C@H]1C[C@@H](OC(=O)CC)[C@@H]2OC(=O)CC
inactive: Potency [1] | Potency [2] | outcome [3] | outcome [4] | Potency [5] | Potency [6] | Potency [7] | Potency [19] | Potency [9] | Potency [10] | Potency [11] | Potency [12] | Potency [15] | Potency [16] | Potency [17]

COc1ccc2c(c1)C(=O)N(CCc1ccc(S(=O)(=O)NC(=O)NC3CCCCC3)cc1)C(=O)C2(C)C
inactive: Potency [1] | Potency [2] | outcome [3] | outcome [4] | Potency [5] | Potency [6] | Potency [7] | Potency [18] | Potency [10] | Potency [11] | Potency [12] | Potency [15] | Potency [16]

CCCCOC(=O)C(C)CC (stereo unspecified)
inactive: Potency [1] | Potency [2] | outcome [3] | outcome [4] | Potency [5] | Potency [6] | Potency [7] | Potency [18] | Potency [19] | Potency [9] | Potency [10] | Potency [11] | Potency [12] | Potency [13] | Potency [14] | Potency [15] | Potency [17]

CCCCCCCCCCCCCCCCCCOCCO
inactive: activity change, negative = cytotoxicity [1] 1.01% [at 19 µM] | activity, positive = activation [2] -0.745% [at 19 µM] | activation [3] 1.36% [at 15.8 µM] | activation [4] 0.568% [at 11.8 µM] | activation [5] 4.4% [at 13.5 µM] | activation [6] 0.0249% [at 13.6 µM] | activity change, negative = cytotoxicity [7] -1.11% [at 13.5 µM] | activity change, negative = cytotoxicity [18] 2.48% [at 13.5 µM] | activity change, negative = cytotoxicity [8] 16.5% [at 13.5 µM] | activity, negative = inhibition [9] -22.3% [at 12.7 µM] | activation [10] -2.03% [at 15.9 µM] | activity, negative = inhibition [11] -0.0015% [at 12.6 µM] | activation [13] 3.72% [at 19 µM] | activity change, negative = inhibition [14] 0.259% [at 18.9 µM] | activity change, negative = inhibition [15] -12.3% [at 19 µM] | activation [16] -2.91% [at 19 µM] | activity change, negative = inhibition [17] -0.251% [at 18.9 µM]

O=C(O)Cc1ccc2c(c1)C(=O)c1ccccc1CO2
inactive: Potency [1] | Potency [2] | outcome [3] | outcome [4] | Potency [5] | Potency [6] | Potency [7] | Potency [18] | Potency [8] | Potency [9] | Potency [10] | Potency [11] | Potency [12] | Potency [15] | Potency [17]

CC(=O)Nc1ccn(C2COC(COC(=O)c3ccccc3)O2)c(=O)n1 (stereo unspecified)
inactive: Potency [1] | Potency [2] | outcome [3] | outcome [4] | Potency [5] | Potency [6] | Potency [7] | Potency [18] | Potency [8] | Potency [9] | Potency [10] | Potency [11] | Potency [12] | Potency [15] | Potency [16]
